Among all 52,000 compounds or so, about 1,700 (3.3%) were called active. The list comes from a sample in which actives are over-represented; it also holds similar structures and randomly drawn compounds. Values without a mark were called inactive. Cut-off read from the data, not from the text of the source: active = survival mostly below about 52% (no sharp cut-off); inactive = mostly above about 56%.
tested on: Wild type; test: growth inhibition of S. aureus wild type versus tarO mutant, primary screen, teichoic acid synthesis inhibitors, RN4220, OD600 (AID 463173); conditions: S. aureus RN4220 wild type/DeltatarO growth, OD600, 18 h, active compounds read low, screened at 18.75 µg/mL (by protocol)

Row | SMILES | survival
1 | CCOC(=O)c1c(NC(=O)/C=C/c2ccc(OCC)cc2)sc2c1CCCC2 | 78%
2 | CCc1cccc(NC(=O)CSc2ncc3c(n2)-c2ccc(Cl)cc2N(Cc2ccccc2)S3(=O)=O)c1 | 101%
3 | Cc1c(C(=O)N2CCC(C)CC2)c(S(=O)(=O)NCc2ccc(Br)cc2)c(C)n1C | 80%
4 | COCCNC(=O)CCCn1c(SCC(=O)Nc2ccc(F)cc2)nc2c(sc3ccccc32)c1=O | 103%
5 | COc1ccc(-c2nnc(C3CCN(C(=O)c4ccccc4F)CC3)o2)cc1 | 85%
6 | COc1ccc(NC(=O)c2sc3nc(C)c(C(=O)Nc4ccc(Cl)cc4)c(-c4ccc(Br)cc4)c3c2N)cc1 | 75%
7 | COc1ccc(CNC(=O)CCn2nc(C)c3c(C)n(-c4ccccc4)nc3c2=O)cc1OC | -2% (active)
8 | CC(C)c1cc(C(=O)NC(C)c2ccccc2)no1 (stereo not given) | 81%
9 | CCOC(=O)c1ccccc1NC(=O)Cn1c(=O)n(CCC(=O)N2CCc3ccccc3C2)c(=O)c2ccccc21 | 88%
10 | Cc1ccc(C)c(NC(=O)N2CCC(CN3CCOCC3)CC2)c1 | 135%
11 | CC1CCCN(c2csc3ccccc3c2=O)C1 (stereo not given) | 97%
12 | Cc1ccc(C)c(OCCn2c(C3CC(=O)N(Cc4ccc(F)cc4)C3)nc3ccccc32)c1 (stereo not given) | -16% (active)
13 | Cc1ccccc1CN1CCc2nc(N3CCN(c4ncccn4)CC3)ncc2C1 | 75%
14 | COc1ccc(-c2cc(C(F)(F)F)nc(NCCc3ccccc3)n2)cc1OC | 81%
15 | Cc1ccc(Cl)cc1Nc1nc2ccccc2c2nncn12 | 92%
16 | Cc1ccc(SCc2nc(-c3ccc(C(=O)Nc4cc(C)ccc4C)cc3)oc2C)cc1 | 129%
17 | CCC(CO)Nc1ncnc2c1cnn2-c1ccc(C)cc1 (stereo not given) | -6% (active)
18 | CCOc1ccc2ncc3c(-c4cccc(OC)c4)nn(-c4ccccc4)c3c2c1 | 125%
19 | COC(=O)c1sc(NC(=O)/C=C/c2ccc(OC)c(OC)c2)c(C(=O)OC)c1C | 55%
20 | Cc1ccc(-c2c(C(=O)N(C)Cc3ccccc3)oc(=O)c3ccccc23)cc1 | 11% (active)
21 | Oc1c(C(Nc2ccccn2)c2ccccc2F)ccc2cccnc12 (stereo not given) | 135%
22 | CC1(c2ccccc2)CC(C)(C)N(C(=O)c2cccc(Cl)c2)c2ccccc21 (stereo not given) | 6% (active)
23 | Cc1ccccc1Cn1cnc2ccccc21 | 116%
24 | COc1ccccc1-c1c(C)nn2c(N3CCN(c4ccc(F)cc4)CC3)cc(C)nc12 | 88%

Row | SMILES | survival
25 | CCCN1CCN(CC2=C(C(=O)OCC)C(c3ccc(OC(C)C)cc3)NC(=O)N2)CC1 (stereo not given) | 72%
26 | COc1ccc(N2CCN(c3ccc(-c4nc(-c5cccc(C)c5)no4)cc3[N+](=O)[O-])CC2)cc1 | 89%
27 | COc1ccc(C2Nc3ccccc3-n3c(-c4ccccc4)c4c(=O)n(C)c(=O)n(C)c4c32)cc1 (stereo not given) | -3% (active)
28 | Cc1cc(Cl)ccc1NS(=O)(=O)c1c(C(=O)N2CCC(C)CC2)c(C)n(C)c1C | 14% (active)
29 | O=C(Nc1cccc(C(F)(F)F)c1)Nc1cccs1 | 4% (active)
30 | CCOC(=O)c1c(NC(=O)COc2ccc(C(C)(C)C)cc2)sc2c1CCCC2 | 69%
31 | Cc1ccc(Nc2c(-c3ccccc3O)nc3cc(C)ccn23)cc1 | 73%
32 | Fc1ccc(F)c(Nc2c3c(nc4ccc(Cl)cc24)CCC3)c1 | -1% (active)
33 | COCc1[nH]nc2c1C(c1ccccc1C(F)(F)F)C(C#N)=C(N)O2 (stereo not given) | 114%
34 | Cc1ccccc1C(=O)NCc1ccc2c(c1)CCN2C(=O)c1ccccc1 | 71%
35 | Cc1c(C(=O)Nc2cccc(C(F)(F)F)c2)sc2nc[nH]c(=O)c12 | 73%
36 | O=C(O)CC(C(=O)O)c1cn(Cc2ccccc2)c2ccccc12 (stereo not given) | 105%
37 | O=C(Nc1nnc(S(=O)(=O)N2CCCc3ccccc32)s1)c1ccccc1 | 31%
38 | CC(C)OCCCNC(=O)Cc1ccc(NC(=O)N2CCCCc3ccccc32)cc1 | 77%
39 | Cc1ccc(-c2c(C(=O)NCCc3ccc(Cl)cc3)oc(=O)c3ccccc23)cc1 | 57%
40 | CC(=O)Nc1cccc(NC(=O)CSc2ccc(-c3sc(-c4ccccc4)nc3C)nn2)c1 | 17% (active)
41 | CCCCOc1ccc(Cn2c(=O)sc3ccccc32)cc1OC | -5% (active)
42 | Cc1cccc(N2CCN(Cc3cc(=O)oc4cc(C)ccc34)CC2C)c1 (stereo not given) | 84%
43 | CCC(CC)C(=O)N1c2ccccc2C(C)(c2ccccc2)CC1(C)C (stereo not given) | -2% (active)
44 | COc1ccc2c(c1)c(CC(=O)Nc1cccc(F)c1C)c(C)n2C(=O)c1ccc(Cl)cc1 | 152%
45 | O=[N+]([O-])c1ccc(S(=O)(=O)N2CCn3cccc3C2c2ccccc2F)cc1 (stereo not given) | 132%
46 | N#Cc1ccccc1CN1C(=O)c2ccccc2Sc2ccc(C(=O)OCc3ccco3)cc21 | 85%
47 | CN(C(=O)CSc1cn(CC(=O)N2CCCC2)c2ccccc12)c1ccccc1 | 83%
48 | COc1ccc2c(c1)c1c(c(=O)n(Cc3ccccc3)c(=O)n1Cc1ccccc1Cl)n2C | 84%

Row | SMILES | survival
49 | CC(=O)N1CCCc2cc(S(=O)(=O)N3CCCC(C(=O)Nc4ccc(C)c(F)c4)C3)ccc21 (stereo not given) | 73%
50 | Cc1cccc(OCCCC(=O)Nc2sc3c(c2C(N)=O)CCC(C)C3)c1 (stereo not given) | 88%
51 | CCc1ccc(C2c3c(-c4ccccc4O)n[nH]c3C(=O)N2Cc2cccnc2)cc1 (stereo not given) | 71%
52 | CC(=O)C1=C(c2ccc(Cl)cc2)N(C(C)=O)n2c(nnc2C2CCCCC2)S1 | 85%
53 | CC(C)CCNC(=O)CN1C(=O)CCn2nc(-c3cn(C)c4ccccc34)cc21 | 87%
54 | COc1cc(OC)cc(C(=O)Nc2ccccc2-c2nc3ccccc3s2)c1 | 41%
55 | Cc1cc(C)cc(-n2c(SCC(=O)N3CCCC3)nc3c([nH]c4ccccc43)c2=O)c1 | 69%
56 | CCOc1ccc(CCNC(c2cccc(Cl)c2)c2nnc(-c3ccccc3)o2)cc1OCC (stereo not given) | 89%
57 | CCn1nc(C)c2c(-c3ccccc3)cc(=O)n(C(C)C(=O)NCc3ccc(C)cc3)c21 (stereo not given) | 127%
58 | Cc1ccc(-c2nc(S(=O)(=O)c3ccc(C)cc3)c(N3CCCCCC3)o2)cc1 | 84%
59 | O=C(Cn1c(-c2cccs2)cc2cc(F)ccc21)N1CCCCC1 | 72%
60 | CCNc1c(NC(=O)c2ccccc2OCC)c(=O)oc2ccccc12 | 90%
61 | CC(C)NC(=O)CCC(=O)N1Cc2ccccc2Oc2ncccc21 | -2% (active)
62 | CCOC(=O)Cc1c(C)nc2c(-c3ccc(Cl)cc3)c(C(F)(F)F)nn2c1C | 49%
63 | CC(C)c1ccc2oc(-c3cc(NC(=O)c4cccnc4)ccc3Cl)nc2c1 | 1% (active)
64 | Cc1cc(NC(=O)CSc2nc(-c3cccc(F)c3)nc3c2c(=O)n(C)c(=O)n3C)no1 | 68%
65 | CC(C)(C)C1CCc2c(sc(NC(=O)c3ccco3)c2C(=O)Nc2ccccc2Cl)C1 (stereo not given) | 108%
66 | Cc1ccc2nc(-c3cccc(NC(=O)c4ccc(Br)o4)c3)oc2c1 | 7% (active)
67 | Cc1ccc(Sc2c(C)nn(C(=O)COc3ccccc3Br)c2C)cc1 | 90%
68 | N#Cc1c(N2CCOCC2)nc(N2CCOCC2)c2c1CCN(Cc1ccccc1)C2 | 112%
69 | CCSc1ncc(Cl)c(C(=O)Nc2ccc(S(=O)(=O)N(C)c3ccccc3)cc2)n1 | 84%
70 | COc1ccc(-c2nc(CSCC(=O)NCCc3ccccc3)c(C)o2)cc1 | 95%
71 | COc1ccc(-c2cc(C(F)(F)F)nc(SCC(=O)NCCc3ccccc3)n2)cc1OC | 81%
72 | COc1cccc(NC(=O)Cn2nc(N3CCN(c4ccccc4)CC3)ccc2=O)c1 | 85%

Row | SMILES | survival
73 | CCc1ccc(N2CC(c3nnc(NC(=O)c4ccco4)s3)CC2=O)cc1 (stereo not given) | 78%
74 | COc1ccc(Nc2ncnc3scc(-c4ccc(F)cc4)c23)cc1 | 79%
75 | COc1ccc(CN2C(=O)N(c3cccc(C)c3)C(=O)C2CC(=O)Nc2ccc(F)cc2)cc1OC (stereo not given) | 73%
76 | CCOC(=O)N1CCN(Cc2nc3cc(NC(=O)c4ccc(OC)cc4)ccc3n2C(C)C)CC1 | 89%
77 | Cc1ccc(-c2onc(C)c2C)cc1S(=O)(=O)N1CCc2ccccc21 | 117%
78 | COc1cccc(/C=N/NC(=O)c2cccc(C)c2)c1O | 1% (active)
79 | CCOc1ccc(N2CC(NC(=O)CCc3ccccc3)CC2=O)cc1 (stereo not given) | 78%
80 | O=C(CSc1nc2c([nH]c3ccccc32)c(=O)n1-c1ccccc1)N1CCOCC1 | 75%
81 | Cc1ccc2c(c1)N(C(=O)Nc1cccc(C)c1C)CCO2 | 89%
82 | COc1ccc(N2CCN(C(=O)Cn3cnc4nc5c(cc4c3=O)CCCC5)CC2)cc1 | 78%
83 | COc1ccc(N(C)C(=O)c2cc3c(s2)-c2ccccc2OC3)cc1 | 13% (active)
84 | CCOC(=O)c1cc2occc2n1C(C)C(=O)OCC (stereo not given) | 95%
85 | Cc1ccccc1C(=O)Oc1c(Sc2ccccc2)c(C)nn1C(C)(C)C | 50%
86 | Cc1ccc(C)c(C(=O)COC(=O)CCCC(=O)Nc2cc(C(F)(F)F)ccc2Cl)c1 | 45%
87 | COc1ccc(-c2[nH]c(-c3ccc(O)cc3)nc2-c2ccccc2)cc1 | 0% (active)
88 | CC(C)(C)OC(=O)N1CCC(c2c(C(=O)N3CCN(c4ncccn4)CC3)cnn2-c2ccc(F)cc2)CC1 | -1% (active)
89 | Cc1cccn2c(=O)c(C(=O)NCCc3ccc(Cl)cc3)cnc12 | 77%
90 | CC(=O)Nc1ccc(N2CCN(Cc3ccccc3)CC2)cc1 | 106%
91 | COc1ccc(C(C)=O)cc1CSc1nc(NCc2ccc(Cl)cc2)c2ccccc2n1 | 0% (active)
92 | CCCn1c(N2CCN(C(=O)Nc3ccc(OC)cc3)CC2)nc2ccccc21 | 94%
93 | CCc1ccc(NC(=O)c2oc3c(c2C)-c2[nH]ncc2CC3)cc1 | 59%
94 | Cc1cccc(OCCCCn2c(C3CC(=O)N(c4ccccc4Cl)C3)nc3ccccc32)c1 (stereo not given) | 17% (active)
95 | CCC(=O)C1=C(c2cccc([N+](=O)[O-])c2)N(C(=O)CC)n2c(nnc2C2CCCCC2)S1 | 63%
